The results in this text go back to PubChem BioAssay (Tox21).

Experiment [1] in a line: Nuclear factor erythroid 2-related factor 2/antioxidant responsive element (Nrf2/ARE) small molecule agonists: qHTS cell viability counter screen in human keratinocytes (AID 1919968; active means well fitted curve in the direction sought with a large enough effect in the repeat runs; an effect the other way counts as inactive or inconclusive; further: nearly all actives have a fitted effect of over 55% in size; further: potency means the concentration at half of the fitted maximal effect). In outline:
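Cells of the KeratinoSens line were plated at 1,500 per well and left for 5 h before compound transfer from DMSO stocks. After a 23 h incubation (37 C, 5% CO2), CellTiter-Fluor was added. Signal was taken as fluorescence intensity 1 h later.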

Experiment [2] can be described thus: Nuclear factor erythroid 2-related factor 2/antioxidant responsive element (Nrf2/ARE) small molecule agonists: luciferase reporter gene qHTS assay in human keratinocytes (AID 1919969). Further: nearly all actives have a fitted effect of over 35% in size. Further: potency means the concentration at half of the fitted maximal effect.
Experiment [3] has as its target KiSS-1 receptor (Homo sapiens) (UniProt Q969F8). Nature of the experiment: Human kisspeptin (KISS1R) small molecule agonists, calcium flux assay in KISS1R-HEK293 cells (AID 1920064; active means well fitted curve in the direction sought with a large enough effect in the repeat runs; an effect the other way counts as inactive or inconclusive). In outline: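 Cell line: HEK293, stable human KISS1R. Dye loading 1 h at 37 C after 18 h culture. Read: kinetic fluorescence, 480/540 nm, 3 min at 1 s intervals.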
Background: Calcium flux is commonly read through the fluorescence of an indicator in the cells.

A short description of experiment [4]: p53 small molecule agonists, cell-based qHTS assay with human liver microsomes: qHTS cell viability counter screen (AID 1963579). Further: nearly all actives have a fitted effect of over 45% in size. Further: potency means the concentration at half of the fitted maximal effect. In outline:
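Metabolically activated exposure: compounds, human liver microsomes and NADPH (0.5 mg/mL final apiece) were added to p53RE-bla cells seeded 5 h earlier, left 16 h at 37 C, and then assessed for viability by CellTiter-Glo luminescence.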

The nature of experiment [5]: p53 small molecule agonists, cell-based qHTS assay with rat liver microsomes: qHTS cell viability counter screen (AID 1963580). Further: nearly all actives have a fitted effect of over 45% in size. Further: potency means the concentration at half of the fitted maximal effect. An outline of the steps: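 Luminescent ATP readout (CellTiter-Glo, 30 min at room temperature) reports viability of p53RE-bla HCT-116 cells after 16 h at 37 C with test compounds under metabolic activation by rat liver microsomes and NADPH at 0.5 mg/mL final each.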
In general terms: qHTS replaces the single test concentration by a dilution series.

The nature of experiment [6]: p53 small molecule agonists, cell-based qHTS assay: qHTS cell viability counter screen (AID 1963581). Further: nearly all actives have a fitted effect of over 45% in size. An outline of the steps: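 ATP content measured by luminescence in HCT-116 p53RE-bla cells treated 16 h at 37 C, same wells as the reporter screen.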
Experiment [7] concerns the target 5-hydroxytryptamine receptor 2A (Homo sapiens) (UniProt P28223). Nature of the experiment: 5-hydroxytryptamine receptor 2A (HTR2A) small molecule antagonists, cell-based qHTS assay (AID 1963586). Further: nearly all actives have a fitted effect of over 45% in size. An outline of the steps: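 CHO cells stably expressing human HTR2A were plated for 18 h at 37 C, then loaded with calcium dye for 1 h. Compounds were preincubated 5 min at room temperature before DOI (4 nM solution) was added. Kinetic fluorescence was read for 3 min.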

The target is the same in experiment [8]. In words: 5-hydroxytryptamine receptor 2A (HTR2A) small molecule agonists, cell-based qHTS assay (AID 1963587). Further: nearly all actives have a fitted effect of over 30% in size. Further: potency means the concentration at half of the fitted maximal effect. In outline:
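HTR2A-CHO cells, plated 18 h at 37 C/5% CO2, dye-loaded 1 h at 37 C; compounds in DMSO added by pin tool (agonist mode). Intracellular calcium flux read as kinetic fluorescence on FDSS over 2 min at 1 s intervals.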

In experiment [9] the target is Muscarinic acetylcholine receptor M1 (Homo sapiens) (UniProt P11229). Nature of the experiment: Cholinergic receptor muscarinic 1 (CHRM1) small molecule antagonists, cell-based qHTS assay (AID 1963588). Further: nearly all actives have a fitted effect of over 40% in size. Further: potency means the concentration at half of the fitted maximal effect. In outline:
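Compounds were tested at 15 concentrations in three independent runs. Dye-loaded CHRM1-CHO cells were exposed 5 min at room temperature before stimulation by acetylcholine added at 50nM. Intracellular calcium was read kinetically on FDSS for 3 min.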

For experiment [10] the target is unchanged. In words: Cholinergic receptor muscarinic 1 (CHRM1) small molecule agonists, cell-based qHTS assay (AID 1963589). Further: nearly all actives have a fitted effect of over 35% in size. An outline of the steps: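 Homogeneous fluorescence calcium flux, agonist mode. Human M1-expressing CHO cells; compound dosed at 15 concentrations, three independent runs; signal sampled every 1 sec.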
Experiment [11] in a line: cAMP Responsive Elements (CRE) small molecule agonists, cell-based qHTS assay (AID 1963590). An outline of the steps:
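HEK 293T cells stably bearing CRE-bla were plated at 2,000 cells per well and rested 18 h. Compounds, positive controls or DMSO were added for 3 h at 37 C. LiveBLAzer B/G substrate was then loaded for 2 h at room temperature.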

Experiment [12] in a line: cAMP Responsive Elements (CRE) small molecule antagonists, cell-based qHTS assay (AID 1963591; active means well fitted inhibition curve with a large enough effect in the signal ratio in the repeat runs, not every such curve was filed as active; the % refers to the signal ratio; further: potency means the concentration at half of the fitted maximal effect). An outline of the steps: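 First, CRE-bla HEK293T cells settled 18 h at 37 C. Next, compound and 0.25 uM final NKH477 were applied for 3 h. Last, LiveBLAzer B/G substrate was loaded for 2 h at room temperature.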
The target of experiment [13] is Beta-2 adrenergic receptor (Homo sapiens) (UniProt P07550). In words: Adrenergic beta2 receptor (ADRB2) small molecule antagonists, cell-based qHTS assay (AID 1963592). Further: series mostly up to about 92 µM; nearly all actives have a fitted effect of over 50% in size. In outline: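 Assay format: CHO-ADRB2 cells, 18-20hr seeding at 37C/5% CO2, then compound plus 1nM isoproterenol agonist mix for 0.5hr RT. Homogeneous time-resolved fluorescence cAMP detection after 1hr, expressed as 665/615 nm ratio.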

Experiment [14] deals with D(2) dopamine receptor (Homo sapiens) (UniProt P14416). Nature of the experiment: Dopamine D2 receptor (DRD2) small molecule agonists, cell-based qHTS assay (AID 1963594). Further: nearly all actives have a fitted effect of over 35% in size. An outline of the steps:
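HEK293 cells stably expressing DRD2 were cultured 24 h at 37 C, then given Ro20-1724 (0.1 mM final) and compounds for 10 min at room temperature. NKH477 (200nM) was then added for 30 min. cAMP was read by HTRF.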

For experiment [15] the target is unchanged. In words: Dopamine D2 receptor (DRD2) small molecule antagonists, cell-based qHTS assay (AID 1963595; active means well fitted inhibition curve with a large enough effect in the signal ratio in the repeat runs, with a control signal flat; the % refers to the signal ratio; further: potency means the concentration at half of the fitted maximal effect). In outline:
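Antagonist mode in DRD2-HEK293 cells: after compound addition with 0.1 mM Ro20-1724, cells received quinpirole (12 nM) and NKH477 (200 nM) for 30 min at room temperature; HTRF cAMP read after 1 h detection.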

Experiment [16] can be described thus: G protein-coupled receptor (GPCR) small molecule agonists, calcium flux assay: HEK293 wild type cell line counter screen (AID 1920065). In outline:
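Tox21 10K compounds, 15 concentrations each in triplicate, pin-transferred in DMSO onto dye-loaded cells; kinetic read at 480/540 nm for 3 min, 1 s intervals.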

Experiment [17] in a line: p53 small molecule agonists, cell-based qHTS assay with rat liver microsomes (AID 1963578). In outline: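 Agonist mode in p53RE-bla reporter cells, with compounds co-incubated 16 h at 37 C alongside 0.5 mg/mL rat liver microsomes and 0.5 mg/mL NADPH (final), followed by a 2 h LiveBLAzer detection step.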
Experiment [18] in a line: p53 small molecule agonists, cell-based qHTS assay (AID 1963582; active means well fitted activation curve with a large enough effect in the signal ratio in the repeat runs, not every such curve was filed as active; the % refers to the signal ratio). In outline: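 16 h compound exposure (37 C) of p53 response element–bla cells, preceded by 5 h recovery at 37 C/5% CO2; read-out via LiveBLAzer B/G FRET substrate, 2 h RT, fluorescence intensity.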
Experiment [19] in a line: p53 small molecule agonists, cell-based qHTS assay with human liver microsomes (AID 1963577). In outline: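 In this qHTS, p53 response-element beta-lactamase cells receive test compound together with a microsome/NADPH activating system (0.5 mg/mL final each) and are incubated 16 h at 37 C before LiveBLAzer fluorescence detection.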

Unmarked numbers belong to inactive results. Results filed as inconclusive are left out. Active and inactive are the calls of the source. Unless noted, the call rests on the fitted dose curve.
On the % scale 0 is the no-effect control and ±100 the full control effect.

Beta-2 adrenergic receptor (Homo sapiens), sequence (P07550 whole entry, looked up): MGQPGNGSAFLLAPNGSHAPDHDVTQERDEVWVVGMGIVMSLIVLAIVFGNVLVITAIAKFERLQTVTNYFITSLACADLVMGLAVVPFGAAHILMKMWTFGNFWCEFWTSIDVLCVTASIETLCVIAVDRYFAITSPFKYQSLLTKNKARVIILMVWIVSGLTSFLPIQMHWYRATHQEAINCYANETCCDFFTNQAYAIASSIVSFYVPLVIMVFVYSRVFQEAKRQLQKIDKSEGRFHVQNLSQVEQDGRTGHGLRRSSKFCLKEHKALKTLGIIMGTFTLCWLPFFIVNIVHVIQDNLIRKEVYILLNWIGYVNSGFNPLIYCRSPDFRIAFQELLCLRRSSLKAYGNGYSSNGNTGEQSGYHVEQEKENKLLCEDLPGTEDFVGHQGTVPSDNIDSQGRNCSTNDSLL
5-hydroxytryptamine receptor 2A (Homo sapiens), sequence (P28223 whole entry, looked up): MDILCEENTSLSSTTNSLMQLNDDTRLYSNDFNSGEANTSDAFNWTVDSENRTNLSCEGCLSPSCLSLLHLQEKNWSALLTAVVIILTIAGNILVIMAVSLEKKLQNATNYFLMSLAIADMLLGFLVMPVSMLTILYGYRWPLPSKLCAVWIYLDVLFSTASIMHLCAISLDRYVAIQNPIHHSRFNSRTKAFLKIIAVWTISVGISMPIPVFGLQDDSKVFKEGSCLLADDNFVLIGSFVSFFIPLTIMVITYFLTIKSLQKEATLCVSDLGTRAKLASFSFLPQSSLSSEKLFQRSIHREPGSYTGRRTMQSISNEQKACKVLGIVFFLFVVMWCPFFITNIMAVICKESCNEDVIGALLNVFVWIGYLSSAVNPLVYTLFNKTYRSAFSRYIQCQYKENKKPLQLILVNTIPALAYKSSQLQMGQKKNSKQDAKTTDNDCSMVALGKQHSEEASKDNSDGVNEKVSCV
Muscarinic acetylcholine receptor M1 (Homo sapiens), sequence (P11229 whole entry, looked up): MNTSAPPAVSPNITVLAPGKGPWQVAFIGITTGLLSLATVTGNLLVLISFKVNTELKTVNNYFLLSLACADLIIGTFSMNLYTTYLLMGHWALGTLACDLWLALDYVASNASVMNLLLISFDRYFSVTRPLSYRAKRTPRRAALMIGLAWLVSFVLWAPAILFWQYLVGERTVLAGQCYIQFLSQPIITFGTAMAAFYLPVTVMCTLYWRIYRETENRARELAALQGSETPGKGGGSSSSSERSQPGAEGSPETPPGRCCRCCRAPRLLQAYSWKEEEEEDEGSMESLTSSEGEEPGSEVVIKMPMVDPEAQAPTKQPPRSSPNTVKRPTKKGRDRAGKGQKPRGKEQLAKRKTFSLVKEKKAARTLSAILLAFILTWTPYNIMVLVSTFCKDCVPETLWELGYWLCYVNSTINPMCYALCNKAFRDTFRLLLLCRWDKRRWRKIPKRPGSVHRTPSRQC
KiSS-1 receptor (Homo sapiens), sequence (Q969F8 whole entry, looked up): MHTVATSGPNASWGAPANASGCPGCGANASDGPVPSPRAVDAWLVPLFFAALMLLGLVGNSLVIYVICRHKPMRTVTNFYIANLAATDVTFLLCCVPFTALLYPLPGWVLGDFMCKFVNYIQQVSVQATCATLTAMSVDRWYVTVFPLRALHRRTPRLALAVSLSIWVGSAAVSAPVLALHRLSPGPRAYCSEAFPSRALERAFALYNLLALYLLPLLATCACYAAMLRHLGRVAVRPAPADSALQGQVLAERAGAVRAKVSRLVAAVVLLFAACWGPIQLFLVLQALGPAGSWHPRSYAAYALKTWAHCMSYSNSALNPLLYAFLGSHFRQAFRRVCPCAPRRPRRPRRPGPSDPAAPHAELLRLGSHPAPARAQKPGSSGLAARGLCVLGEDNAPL
D(2) dopamine receptor (Homo sapiens), sequence (P14416 whole entry, looked up): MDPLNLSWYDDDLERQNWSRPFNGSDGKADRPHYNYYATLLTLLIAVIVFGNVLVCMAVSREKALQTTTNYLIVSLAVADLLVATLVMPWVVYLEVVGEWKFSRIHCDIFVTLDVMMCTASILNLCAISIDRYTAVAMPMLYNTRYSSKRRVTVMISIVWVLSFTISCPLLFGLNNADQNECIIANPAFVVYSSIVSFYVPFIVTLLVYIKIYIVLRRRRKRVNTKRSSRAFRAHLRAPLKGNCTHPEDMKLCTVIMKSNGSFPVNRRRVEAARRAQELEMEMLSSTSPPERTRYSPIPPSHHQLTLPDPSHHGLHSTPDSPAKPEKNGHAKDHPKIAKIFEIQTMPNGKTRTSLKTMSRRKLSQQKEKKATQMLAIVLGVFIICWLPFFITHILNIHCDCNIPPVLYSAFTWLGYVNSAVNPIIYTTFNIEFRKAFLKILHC

In the case of `CN(C1CCCCC1)C1CCCCC1`, the Potency result in [1], in [2], in experiment [3], in experiment [4], in experiment [5] and in experiment [6] was “inactive” each time. The Potency result in experiment [7], in experiment [8], in experiment [9], in experiment [10], in [11] and in [12] was “inactive” each time. The Potency entry in [13], in [14] and in experiment [15] was “inactive” in each case.

In the case of `[Cl][Sn]([c]1ccccc1)([c]1ccccc1)[c]1ccccc1`, the Potency was 1.03 µM (active) in [1]; 0.58 µM (active) in experiment [2]; 6.14 µM (active) in experiment [4]; 6.14 µM (active) in experiment [5]; 7.3 µM (active) in experiment [15]. Besides, the activation in experiment [3] was 2.74% [at 15.8 µM]; in experiment [16] it was 4.28% [at 11.8 µM]; in experiment [17], -5.37% [at 13.6 µM]; in [10], 2.71% [at 15.8 µM]; in [14] it was 8.68% [at 19 µM]. Further, the activity, negative = inhibition in experiment [7] was -29.3% [at 12.7 µM]; in experiment [9] it was -4.75% [at 12.6 µM].

For `CN1COCN(Cc2cnc(Cl)s2)/C1=N\[N+](=O)[O-]`, the Potency entry in experiment [1], in [2], in experiment [3], in [16], in experiment [17] and in experiment [4] was “inactive” each time. In addition, the Potency entry in [5], in experiment [6], in experiment [18], in experiment [7], in experiment [8] and in experiment [9] was “inactive” each time. In addition, the Potency entry in experiment [10], in [11], in experiment [12], in experiment [13], in experiment [14] and in experiment [15] was “inactive” throughout.

With `CCCN(CCC)c1c([N+](=O)[O-])cc(S(N)(=O)=O)cc1[N+](=O)[O-]`, the Potency in experiment [1] was 51.8 µM (active); in experiment [4], 38.8 µM (active); in experiment [5], 49.4 µM (active); in [8], 37 µM (active); in experiment [15], 30.6 µM (active). Moreover, the Potency entry in experiment [2], in experiment [3], in experiment [16] and in experiment [7] was “inactive” throughout.

For `CCCCCCCCCC[N+](C)(C)CCCCCCCCCC`, the Potency in experiment [1] is 27.3 µM (active); in [5], 45.8 µM (active); in experiment [9] it was 10.6 µM (active); in [12], 43.3 µM (active). Moreover, the Potency entry in [2], in experiment [3], in experiment [16], in experiment [19], in [17] and in [7] was “inactive” throughout. The Potency entry in experiment [10] and in experiment [14] was “inactive” each time.

With `CCC1(CC)C(=O)NC(=O)NC1=O`, the Potency result in experiment [1], in [2], in experiment [3], in experiment [16], in [4] and in [5] was “inactive” in each case. Further, the Potency result in experiment [7], in [9], in experiment [10], in experiment [11], in experiment [12] and in experiment [13] was “inactive” each time. The Potency entry in [14] was “inactive”.

As to `NCC1(CC(=O)O)CCCCC1`, the Potency entry in experiment [1], in experiment [2], in experiment [3], in experiment [16], in experiment [19] and in experiment [5] was “inactive” each time. The Potency entry in experiment [6], in [18], in experiment [11], in experiment [12], in experiment [13] and in experiment [14] was “inactive” throughout.

For the compound `C[CH2][Hg][N]1C(=O)C2C(C1=O)C1(Cl)C(Cl)=C(Cl)C2(Cl)C1(Cl)Cl` (configuration not stated), the figures for the Potency in [1], in experiment [2] and in experiment [8] were 5.17 µM (active), 2.91 µM (active) and 10.4 µM (active), respectively. Moreover, the activation was 13.3% [at 15.8 µM] in [3], -0.0279% [at 11.8 µM] in [16], -12.1% [at 13.5 µM] in experiment [19] and -6.79% [at 13.6 µM] in [17]. In addition, the activity, negative = inhibition is 14.2% [at 12.7 µM] in experiment [7] and -14.4% [at 12.6 µM] in experiment [9]. Besides, the figures for the activity change, negative = inhibition in experiment [13] and in [15] were -18.8% [at 19 µM] and 2.84% [at 18.9 µM], respectively.

On to `CCOP(=O)(NC(C)C)Oc1ccc(SC)c(C)c1` (configuration not stated), for which the Potency entry in experiment [1], in [3], in [16], in experiment [5], in experiment [18] and in [7] was “inactive” in each case. Besides, the Potency result in experiment [9], in [10] and in [15] was “inactive” throughout. Moreover, the Potency in experiment [2] is 15.4 µM (active).
